Bioassay records: PubChem BioAssay, National Center for Advancing Translational Sciences (NCATS)
Only some compounds are listed: those with a hit (about 15% of all), similar ones and a draw of the others.
TDP1 cell noCPT – qHTS for Inhibitors of human tyrosyl-DNA phosphodiesterase 1 (TDP1): qHTS in cells in absence of CPT. DT40 Tdp1-/- hTDP1 cells, no CPT, ATP luminescence, 48 h. Potency, µM (highest dose often 46.2 µM), most hits filed as inhibitors. 420,000 tested, 15% active. AID 686978, 2013; further: nearly all actives have a fitted effect of over 55% in size
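A cellular qHTS used chicken DT40 cells lacking endogenous Tdp1 but carrying stably transfected human TDP1. Compounds were applied without camptothecin, and cell growth kinetics were judged by ATP-dependent luminescence after ≥48 hr.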
12-LOX inh – blocks human arachidonate 12S-lipoxygenase; P18054; purified 12hLO, xylenol orange hydroperoxide absorbance; Potency, µM (highest dose often 108 µM), most hits filed as inhibitors; 580,000 tested, 1.1% active; AID 1671190
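Purified human 12hLO (150 nM final) in 25 mM Hepes, 0.01% Triton X-100, pH 7.0 was preincubated 15 min at room temperature with compound. Then 40 uM arachidonic acid was added, 30 min. Hydroperoxide was read by Fe-XO absorbance ratio 573/405 nm.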
ELG1 DNA repair – blocks ELG1-dependent DNA repair in HEK293T cells; Potency, µM (doses to about 46.1 µM), actives largely listed as inhibitors; AID 504467; HEK293T ELG1-luciferase reporter, luminescence, 16 h; DNA damage induced by 5-fluorouridine; 330,000 tested, 2.3% active; further: nearly all actives have a fitted effect of over 55% in size
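Overnight (16 hr) co-exposure of 2,000 cells/well to 5-fluorouridine and compound at 37 °C preceded detection. Luciferase was quantified via ONE-Glo luminescence; loss of signal denotes inhibition.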
Gal4-VP16 FLuc – inhibits Gal4-VP16 luciferase reporter, ROR gamma counter-screen | Drosophila S2 Gal4-VP16 UAS-luciferase, luminescence, 20 h | Potency, µM (titrated, usually from 53.6 µM), hits mostly inhibitors | 310,000 tested, 3.5% active;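 further: Gal4-VP16 expression switched on by copper sulfate through the metallothionein promoter; nearly all actives have a fitted effect of over 50% in size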
TDP1 cell CPT – DT40-hTDP1 cell growth loss with CPT. chicken DT40 Tdp1-/-;hTDP1 cells + 20 nM CPT, ATP luminescence, 48 h. Potency, µM (series often up to 46.2 µM), hits mostly inhibitors. 420,000 tested, 12% active. AID 686979; further: nearly all actives have a fitted effect of over 55% in size
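Chicken DT40 Tdp1-/- cells complemented with human TDP1, 400 cells/well, exposed to compounds plus 20 nM camptothecin for at least 48 h at 37 C; viability read as ATP content by CellTiter-Glo luminescence.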
RORg inh – blocks mouse ROR gamma transcriptional activity. P51450. Drosophila S2 Gal4-RORgamma UAS-luciferase reporter, 20 h. Potency, µM (highest dose often 53.6 µM), most hits filed as inhibitors. 310,000 tested, 5.4% active. AID 2551; further: nearly all actives have a fitted effect of over 60% in size
Target sequence (P51450 whole entry, looked up, the tested form may be a part): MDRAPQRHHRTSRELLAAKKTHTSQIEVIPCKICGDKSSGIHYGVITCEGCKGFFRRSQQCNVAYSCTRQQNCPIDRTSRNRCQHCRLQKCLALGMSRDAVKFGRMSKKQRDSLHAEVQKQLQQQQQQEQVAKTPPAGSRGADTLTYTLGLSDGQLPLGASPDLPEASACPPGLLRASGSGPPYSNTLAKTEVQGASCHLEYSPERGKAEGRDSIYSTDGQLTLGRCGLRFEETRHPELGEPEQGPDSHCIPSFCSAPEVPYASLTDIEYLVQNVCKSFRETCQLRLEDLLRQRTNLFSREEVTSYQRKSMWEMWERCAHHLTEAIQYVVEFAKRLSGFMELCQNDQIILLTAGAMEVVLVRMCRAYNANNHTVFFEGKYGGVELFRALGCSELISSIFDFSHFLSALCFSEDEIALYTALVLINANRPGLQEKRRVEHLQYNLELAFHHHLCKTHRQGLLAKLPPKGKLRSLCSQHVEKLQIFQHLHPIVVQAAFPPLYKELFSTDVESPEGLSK
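Luminescence from a UAS-regulated Photinus luciferase reporter in stably transfected Drosophila Schneider cells is measured; decreased signal marks ROR gamma inhibition. Fusion expression is induced by 700 uM copper sulfate for 20 hr.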
Numbers stand for hits; i = inactive; ? = inconclusive; nt = no result given; [ ] = another dose, or the depositor's remark. The call rests on the fitted dose curve; in most records, active means well fitted curve in the direction sought with a large enough effect; inconclusive means small, poorly fitted or top-dose-only effect, or another doubt; inactive means no such curve, though single readings can be large; an effect the other way counts as inactive or inconclusive.

SMILES	TDP1 cell noCPT	12-LOX inh	ELG1 DNA repair	Gal4-VP16 FLuc	TDP1 cell CPT	RORg inh
COc1ccc(CCN2C(=O)c3oc4ccc(F)cc4c(=O)c3C2c2ccc(C(C)(C)C)cc2)cc1 (stereo not given)	3.3µM	i	nt	nt	?	nt
O=c1oc2ccccc2c(Nc2ccc(Cl)cc2)c1[N+](=O)[O-]	13µM	i	?	?	?	?
CCC(Sc1nc2n[nH]c(C)c2c(=N)n1-c1cc(Cl)ccc1C)C(=O)N1CCOCC1 (stereo not given)	12µM	i	i	i	?	i
COc1cc(CNCCO)cc(Br)c1OCc1ccccc1	i	i	i	i	i	i
COc1cccc(N2C(=O)NC(=NC3CCCC3)C23CCN(Cc2ccc(N(C)C)cc2)C3)c1 (stereo not given)	nt	i[6.33 µM]	nt	nt	nt	nt
O=C(Nc1ccccc1N1CCOCC1)c1ccc([N+](=O)[O-])cc1	i	i	i	i	i	i
Cn1c(/C(C#N)=C(\O)c2ccc(Br)s2)nc2ccccc21	?	i	?	?	i	3.5µM
COc1ccc(C(=O)Nc2ccccc2N2CCOCC2)cc1S(=O)(=O)N1CCOCC1	?	i	i	nt	?	nt
O=[N+]([O-])c1ccc2nc(CO)[nH]c2c1	0.5µM	nt	nt	nt	?	nt
O=C1CC(Sc2ncccn2)C(=O)N1c1ccccc1 (stereo not given)	?	i	i	i	14µM	?
CC(C)Nc1nc(Nc2ccc(C#N)cc2)c2sccc2n1	26µM	i	nt	nt	15µM	nt
CC(C)/C=C1\CC/C(=C\c2cccnc2)C1=O	21µM	i	?	i	?	?
COc1ccc(OC)c(S(=O)(=O)N2C[C@@H](Oc3ccccc3)C[C@H]2C(=O)NC2CC2)c1	nt	i	nt	nt	nt	nt
CN(C)CCNC(=O)C[C@@H]1O[C@H](CNS(=O)(=O)c2ccc(Cl)cc2)[C@@H](O)[C@H]1O	nt	i	nt	nt	nt	nt
O=c1c2c(n3cnnc3n1C1CCCCC1)-c1ccccc1CC21CCCCC1	25.9µM	i	i	i	20.6µM	i
COc1ccc(Cn2c(-n3nc(C)cc3C)nc3c2c(=O)n(CC(N)=O)c(=O)n3C)cc1	nt	i	nt	nt	nt	nt
CCN(Cc1ccccc1)C(=O)CC1CCCN(c2cn[nH]c(=O)c2)C1 (stereo not given)	nt	i	nt	nt	nt	nt
CC1(C)CC(=O)C(C=Nc2ccc(O)cc2)=C(O)C1	23µM	i	?	i	?	i
Cc1nc(N2CCOCC2)nc(N2CCCCC2C)c1[N+](=O)[O-] (stereo not given)	?	i	i	i	?	i
O=C(c1ccco1)N1CCCC(c2nc(-c3ccc(S(=O)(=O)NCc4ccccc4)cc3)no2)C1 (stereo not given)	18µM	i	21µM	?	13µM	i
C[C@@H]1CN([C@@H](C)CO)C(=O)c2cc(-c3ccccc3F)cnc2O[C@H]1CN(C)Cc1cccc(F)c1	23µM	i	nt	nt	?	nt
O=Cc1cccc(-c2cccs2)c1	nt	i[12.5 µM]	nt	nt	nt	nt
C=C(C)CNC(=S)N/N=C(/C)c1ccc(C)o1	nt	i	nt	nt	nt	nt
COC[C@@H]1CN(C(=O)c2ccc3c(c2)OCO3)C[C@H]1c1ccccn1	nt	i	nt	nt	nt	nt
O=S(=O)(NCc1ccccn1)c1ccc(Cl)c(C(F)(F)F)c1	i	i	i	?	i	7.08µM
C=CC1CN(C(=O)OCC(Cl)(Cl)Cl)C2CC3c4ccc(OC)cc4NC3C3CC1C2CO3 (stereo not given)	18µM	nt	nt	nt	?	nt
